This note sets out measurements from PubChem BioAssay.

Unmarked numbers belong to inactive results. Calls of active or inactive are those of the source.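 The calls were made as follows: active = growth inhibition above 50% at the single 2 µM test dose, taken to imply half-maximal potency below 2 µM; inactive = the rest.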

A short description of the assay: antimalarial activity against Dd2 strain (AID 2302).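 Also: 0% = DMSO untreated growth and 100% = chloroquine plus artemisinin killed control.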 The following applies: P. falciparum Dd2 in RBCs, LDH growth readout, 72 h; at 2 µM; hits give high values.
Take `COc1ccc(Cc2cnc(N)nc2N)cc1OCCCOc1ccccc1`: the growth inhibition was 4%.
To `CCOC(=O)c1c(-c2ccccc2)c(C(=O)OCC)n2ccccc12` belongs 70% (active); to `Cc1cc(=O)c(-c2ccc(S(=O)(=O)c3ccc(Cl)cc3)cc2)c(C)[nH]1`, 80% (active); to `Cc1[nH]c(C)c(-c2ccc(Oc3ccc(Cl)cc3)c(Cl)c2)c(=O)c1Br`, 96% (active).
The value for `COc1ccc2c(CNCCCCCCNCc3c(OC)ccc4cc(OC)ccc34)c(OC)ccc2c1` was 79% (active); that for `Cc1cc2c3c(N)nc(N)nc3ccc2n1C` was -2%.
With `COc1ccc(Cc2cnc3nc(N)nc(N)c3c2C)cc1OC`, the growth inhibition is 97% (active).
The value for `Nc1nc(N)c2c(Oc3ccc(Cl)c(Cl)c3)cccc2n1` was 22%; that for `CCCCCCCN(Cc1ccc(OC(C)(C)C(=O)OCC)cc1)C(=O)Cc1ccc(F)cc1F` was 95% (active).
The value for `Oc1c(CNC2CCCCC2)cc(Cl)c2ccccc12` was 101% (active).
With `COc1ccc2c(c1CNCCCCCCNCc1c(OC)ccc3c1CCCC3)CCCC2`, the growth inhibition was 7%.
Take `COc1cc(Cc2cnc(N)nc2N)cc(OCCCCCCC(=O)O)c1OC`: the growth inhibition is 2%.
The value for `CCCCNCCOc1ccc(-c2nc(-c3ccccc3)c(-c3ccccc3)[nH]2)cc1` was 34%; that for `Nc1nc(N)c2c(Sc3ccc(F)cc3)cccc2n1` was -3%; that for `Cc1[nH]c(C)c(-c2ccc(Oc3ccc(F)cc3)cc2)c(=O)c1Br` was 98% (active).
To `Cc1[nH]c(C)c(-c2ccc(-c3ccc(F)cc3)cc2)c(=O)c1Cl` belongs 96% (active); to `Cc1[nH]c(C)c(-c2ccc(Oc3cccc(OC(F)(F)F)c3)cc2)c(=O)c1Cl`, 97% (active); to `CC1CN=C(c2ccc(NC(=O)Nc3ccc(C4=NCC(C)N4)cc3)cc2)N1` (centres undefined), 67% (active).
As to `CCCCC#Cc1cnc2nc(N)[nH]c(=O)c2n1`, the growth inhibition was 2%.
To `COc1cc(Cc2cnc(N)nc2N)cc(OCCCS(=O)(=O)O)c1OC` belongs -6%.
On to `CCCOc1ccc(CNCCCCCCNCc2ccc(OCCC)c3ccccc23)c2ccccc12`, for which the growth inhibition is 96% (active).
To `NC(N)=NC(=O)Nc1ccc(Cl)c(C(F)(F)F)c1` belongs 13%; to `CCOC(=O)c1nc2ccc(SC3CCCCC3)cn2c1Br`, 3%.
To `CC(C)C(=O)Nc1c(F)cc(F)cc1CCc1ccc(O)cc1` belongs 91% (active); to `CC(CN=C(N)c1cccc(C(N)=NCC(C)Oc2cccc(C3CCCCC3)c2)n1)Oc1cccc(C2CCCCC2)c1` (centres undefined), 31%; to `CCNC(=NCc1ccccc1)NCCCCCCNC(=NCc1ccccc1)NCC`, 95% (active).
Consider `COc1ccc(OC)c(CC2c3ccc(Br)c(O)c3CCN2C)c1` (centres undefined), for which the growth inhibition was 97% (active).
The value for `CCc1ccc(Cc2cnc3nc(N)nc(N)c3c2C)cc1CC` was -1%; that for `COc1cc2c(cc1OC)C(C)(C)CN1Cc3c(c(CO)c(OC)c(OC)c3OC)CC21` (centres undefined) was 9%; that for `Cc1c(Cc2ccc(C(C)C)cc2)cnc2nc(N)nc(N)c12` was -3%.
To `COc1ccc2c(OC)cccc2c1CNCCCCCCNCc1c(OC)ccc2c(OC)cccc12` belongs 28%; to `CCCc1cc(Cc2cnc(N)nc2N)cc2c1OC(C)(C)C2`, 3%; to `CCOc1cc(Cc2cnc(N)nc2N)ccc1OC`, -4%.
To `CCC1=C(C[C@H]2NCCc3cc(OC)c(OC)cc32)C[C@H]2c3cc(OC)c(OC)cc3CCN2C1` belongs 100% (active).
As for `CCOc1cc2ncnc(Nc3ccc(OCc4ccccc4OC)c(OC)c3)c2cc1OCC`, the growth inhibition is 52% (active).
In the case of `Cc1[nH]c(C)c(-c2ccc(Oc3ccc(Cl)cc3)cc2)c(=O)c1C`, the growth inhibition was 95% (active).
On to `CN(Cc1cnc2nc(N)nc(N)c2n1)c1ccc(C(=O)N[C@H](CCC(=O)OC(C)(C)C)C(=O)N[C@@H](CCC(=O)OC(C)(C)C)C(=O)OC(C)(C)C)cc1`, for which the growth inhibition is 1%.
`CCCCNCc1ccc(OCc2cccc(COc3ccc(CNCCCC)cc3I)c2)c(I)c1`: the growth inhibition is 13%.
As for `CC(C)(C)c1ccc(-c2nnc(N)nc2N)cc1`, the growth inhibition is -4%.
